Source: PubChem BioAssay (EPA / NIEHS)
Values joined by “and” are separate entries in the source; they are usually repeats but may differ in a detail not shown here. Equal values may be shown once. Inconclusive results are not listed. Some structures have more than one record in an assay (separate samples or runs), and their calls can disagree. Active and inactive are the calls of the source. The calls were made as follows, unless noted: active = hit-call score of the fitted dose curve at least 0.9, where 1 is the maximum; inactive = score below 0.9.

Key:
[1] = BSK_4H_Eotaxin3: BioMAP Diversity Plus: 4H Assay for Eotaxin 3 Biomarker Activity (AID 2283000); conditions: primary human endothelial cells (HUVEC); actives raise or lower the signal
How it was run: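 Chemicals were added to human umbilical vein endothelium cultures, and Eotaxin-3 was quantified by ELISA at 24 h. Values were derived by bidirectional fitting with DMSO serving as negative control and activity baseline.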

[2] = molecular target: human Peroxisome Proliferator-activated Receptor alpha (PPARa), PPARA (gene 5465) (UniProt Q07869); test: ATG_PPARa_TRANS: Attagene TRANS-FACTORIAL HepG2 Assay for human Peroxisome Proliferator-activated Receptor alpha (PPARa) (AID 2283001; active = hit-call score of the fitted dose curve at least 0.9, where 1 is the maximum;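 as to AC50: potency for gain of reporter signal over DMSO so agonist or activator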)
How it was run: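 Reporter transcripts quantified by RT-PCR plus capillary electrophoresis after 24 h treatment, fitted upward relative to DMSO. Cells: human HepG2 transiently carrying multiple GAL4-UAS reporter units driven by NR-Gal4 chimeras.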

[3] = molecular target: human Peroxisome Proliferator-activated Receptor delta (PPARd), PPARD (gene 5467) (UniProt Q03181); test: ATG_PPARd_TRANS: Attagene TRANS-FACTORIAL HepG2 Assay for human Peroxisome Proliferator-activated Receptor delta (PPARd) (AID 2283002; active = hit-call score of the fitted dose curve at least 0.9, where 1 is the maximum)
How it was run: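 Transient HepG2 transfection (multiple GAL4-UAS RTUs, chimeric receptor-Gal4); 24 h dosing; total RNA → oligo(dT) RT → PCR → 6-FAM primer extension → HpaI cut → CE. Positive direction vs DMSO.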

[4] = BSK_3C_Proliferation: Cell Proliferation Assessment in the BioMAP Diversity Plus: 3C Assay (AID 2283006); conditions: primary human endothelial cells (HUVEC);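 as to AC50: potency may reflect either rise or fall in cell number versus DMSO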
How it was run: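 Cells (human umbilical vein endothelial, sub-confluent) receive test chemical; after 48 h they are fixed in 10% trichloroacetic acid, stained with 0.1% SRB and read at 560 nm. Activity is referenced to DMSO, fitting increases and decreases.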

[5] = molecular target: Peroxisome proliferator-activated receptor gamma (Homo sapiens) (UniProt P37231); test: ATG_PPARg_TRANS: Attagene TRANS-FACTORIAL HepG2 Assay for human Peroxisome Proliferator-activated Receptor-gamma (PPARg) (AID 2283007; active = hit-call score of the fitted dose curve at least 0.9, where 1 is the maximum)
How it was run: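 Human hepatoma HepG2, transient MRTU transfection, 24 h treatment. mRNA reporter signal by RT-PCR plus capillary electrophoresis, fluorescence detection; fitted for increase over DMSO negative control.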

[6] = molecular target: Nuclear receptor subfamily 1 group I member 2 (Homo sapiens) (UniProt O75469); test: ATG_PXR_TRANS: Attagene TRANS-FACTORIAL HepG2 Assay for human Pregnane X Receptor (PXR) (AID 2283008; active = hit-call score of the fitted dose curve at least 0.9, where 1 is the maximum)
How it was run: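 Trans-factorial format: exogenous NR-Gal4 fusion activity, not endogenous factor, in transfected human HepG2 liver cells. After 24 h dosing, RNA isolated, reverse-transcribed, amplified and resolved by capillary electrophoresis; induction scored versus DMSO.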

[7] = molecular target: human RAR-related Orphan Receptor beta (RORb), RORB (gene 6096) (UniProt Q92753); test: ATG_RORb_TRANS: Attagene TRANS-FACTORIAL HepG2 Assay for human RAR-related Orphan Receptor beta (RORb) (AID 2283010; active = hit-call score of the fitted dose curve at least 0.9, where 1 is the maximum)
How it was run: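 Transfect HepG2 with multiple GAL4-UAS reporter transcription units; dose chemicals for 24 h; isolate RNA, reverse-transcribe and PCR-amplify reporter sequences; label, digest and resolve fragments by capillary electrophoresis; fit increases relative to DMSO.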

[8] = molecular target: Retinoic acid receptor RXR-alpha (Homo sapiens) (UniProt P19793); test: ATG_RXRa_TRANS: Attagene TRANS-FACTORIAL HepG2 Assay for human Retinoid X Receptor alpha (RXRa) (AID 2283012; active = hit-call score of the fitted dose curve at least 0.9, where 1 is the maximum)
How it was run: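 Measures exogenous chimeric NR-GAL4 activity in transfected HepG2 liver cells after 24 h of dosing. Induced reporter mRNA was detected by RT-PCR with capillary electrophoresis, and gain of signal was analysed against DMSO.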

[9] = read-out: E-selectin (Homo sapiens) (UniProt P16581); test: BSK_3C_Eselectin: BioMAP Diversity Plus: 3C Assay for Eselectin Biomarker Activity (AID 2283015); conditions: primary human endothelial cells (HUVEC); actives raise or lower the signal;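 also: cell surface E-selectin protein quantified by ELISA 24 h after dosing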
How it was run: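 ELISA read-out of E-selectin on endothelial monolayers after 24 h chemical treatment. Human umbilical vein primary cells served as the system, with DMSO defining baseline activity for bidirectional fitting.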

[10] = read-out: Interleukin-1 alpha (IL1a), IL1A (gene 3552); test: BSK_BE3C_IL1a: BioMAP Diversity Plus: BE3C Assay for Interleukin-1 alpha (IL1a) Biomarker Activity (AID 2283016); conditions: primary human bronchial epithelial cells; actives raise or lower the signal
How it was run: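 Signal from IL-1a ELISA, taken 24 h after chemical dosing of human bronchial epithelial cells, is compared with DMSO as baseline using bidirectional curve fitting.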

[11] = read-out: Monocyte Chemoattractant Protein-1 (MCP1), CCL2 (gene 6347); test: BSK_3C_MCP1: BioMAP Diversity Plus: 3C Assay for Monocyte Chemoattractant Protein-1 (MCP1) Biomarker Activity (AID 2283017); conditions: primary human endothelial cells (HUVEC); actives raise or lower the signal
How it was run: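 ELISA read-out of MCP-1 from human umbilical vein endothelial cell cultures harvested 24 h post-dosing. Gain or loss of signal was fitted relative to DMSO.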

[12] = read-out: Monocyte Chemoattractant Protein-1 (MCP1), CCL2 (gene 6347); test: BSK_4H_MCP1: BioMAP Diversity Plus: 4H Assay for Monocyte Chemoattractant Protein-1 (MCP1) Biomarker Activity (AID 2283018); conditions: primary human endothelial cells (HUVEC); actives raise or lower the signal
How it was run: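 Endothelial cells from umbilical vein were treated with test chemical, then after 24 h MCP-1 levels were quantified by ELISA; endpoint values came from bidirectional fitting with DMSO as baseline of activity.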

[13] = read-out: Human Leukocyte Antigen - DR isotype (HLADR), HLA-DRA (gene 3122); test: BSK_3C_HLADR: BioMAP Diversity Plus: 3C Assay for Human Leukocyte Antigen - DR isotype (HLADR) Biomarker Activity (AID 2283019); conditions: primary human endothelial cells (HUVEC); actives raise or lower the signal
How it was run: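 ELISA readout of surface HLA-DR on human umbilical vein endothelium, taken 24 h after chemical treatment. Gain- and loss-of-signal were both fitted relative to DMSO.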

[14] = read-out: Intercellular Adhesion Molecule 1 (ICAM1), ICAM1 (gene 3383); test: BSK_3C_ICAM1: BioMAP Diversity Plus: 3C Assay for Intercellular Adhesion Molecule 1 (ICAM1) Biomarker Activity (AID 2283003); conditions: primary human endothelial cells (HUVEC); actives raise or lower the signal
How it was run: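 Chemicals are dosed onto primary human umbilical vein endothelium (3C system). After 24 h, ICAM-1 is measured by ELISA, and responses are fitted bidirectionally relative to DMSO.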

[15] = molecular target: human Retinoic Acid Receptor beta (RARb), RARB (gene 5915) (UniProt P10826); test: ATG_RARb_TRANS: Attagene TRANS-FACTORIAL HepG2 Assay for human Retinoic Acid Receptor beta (AID 2283004; active = hit-call score of the fitted dose curve at least 0.9, where 1 is the maximum)
How it was run: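 Transient transfection of HepG2 with multiple reporter units → chemical dosing, 24 h → total RNA isolation → RT with oligo(dT) → reporter-specific PCR, 6-FAM primer extension, HpaI digest → capillary electrophoresis. Positive direction vs DMSO control.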

[16] = molecular target: Retinoic acid receptor alpha (Homo sapiens) (UniProt P10276); test: ATG_RARa_TRANS: Attagene TRANS-FACTORIAL HepG2 Assay for human Retinoic Acid Receptor alpha (RARa) (AID 2283005; active = hit-call score of the fitted dose curve at least 0.9, where 1 is the maximum)
How it was run: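 Reporter transcripts, measured by RT-PCR with fluorescent labeling and capillary electrophoresis after 24 h dosing, reflect activity of an exogenous human RARa–GAL4 fusion in transiently transfected HepG2. Fitted for increase relative to DMSO.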

[17] = molecular target: human Retinoic Acid Receptor gamma (RARg), RARG (gene 5916) (UniProt P13631); test: ATG_RARg_TRANS: Attagene TRANS-FACTORIAL HepG2 Assay for human Retinoic Acid Receptor gamma (RARg) (AID 2283009; active = hit-call score of the fitted dose curve at least 0.9, where 1 is the maximum)
How it was run: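 TRANS format measured activity of exogenous NR-GAL4 fusion (RARg) in transfected HepG2 liver cells after 24 h dosing. Induced reporter RNA was detected by RT-PCR/capillary electrophoresis fluorescence, analysed in the positive direction against DMSO.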

[18] = molecular target: human RAR-related Orphan Receptor gamma (RORg), RORC (gene 6097) (UniProt P51449); test: ATG_RORg_TRANS: Attagene TRANS-FACTORIAL HepG2 Assay for human RAR-related Orphan Receptor gamma (RORg) (AID 2283011; active = hit-call score of the fitted dose curve at least 0.9, where 1 is the maximum)
How it was run: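 First, HepG2 liver cells were transfected with GAL4-UAS-driven reporter constructs and the RORg-Gal4 fusion. Next, they were treated with chemical for 24 h. Finally, reporter mRNA was quantified by RT-PCR and capillary electrophoresis, with upward activity fitted against DMSO.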

[19] = molecular target: human Retinoid X Receptor beta (RXRb), RXRB (gene 6257) (UniProt P28702); test: ATG_RXRb_TRANS: Attagene TRANS-FACTORIAL HepG2 Assay for human Retinoid X Receptor beta (RXRb) (AID 2283013; active = hit-call score of the fitted dose curve at least 0.9, where 1 is the maximum)
How it was run: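 Chimeric receptor-Gal4 activity was assessed in transiently transfected human HepG2 cells after 24 h exposure. Transcripts from GAL4-UAS reporters were quantified by fluorescent RT-PCR and capillary electrophoresis, with DMSO as negative control and baseline.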

[20] = molecular target: human Thyroid Receptor alpha (THRa1), THRA (gene 7067) (UniProt P10827); test: ATG_THRa1_TRANS: Attagene TRANS-FACTORIAL HepG2 Assay for human Thyroid Receptor alpha (THRa1) (AID 2283014; active = hit-call score of the fitted dose curve at least 0.9, where 1 is the maximum)
How it was run: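 Reporter transcript induction, read by capillary electrophoresis of 6-FAM-labelled RT-PCR products, reflects activity of a transfected THRa1-Gal4 fusion in HepG2 liver cells. Cells were dosed for 24 h; activity was fitted in the positive direction against DMSO.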

Measured: AC50

Chain of Peroxisome proliferator-activated receptor gamma (Homo sapiens) (P37231 whole entry, looked up): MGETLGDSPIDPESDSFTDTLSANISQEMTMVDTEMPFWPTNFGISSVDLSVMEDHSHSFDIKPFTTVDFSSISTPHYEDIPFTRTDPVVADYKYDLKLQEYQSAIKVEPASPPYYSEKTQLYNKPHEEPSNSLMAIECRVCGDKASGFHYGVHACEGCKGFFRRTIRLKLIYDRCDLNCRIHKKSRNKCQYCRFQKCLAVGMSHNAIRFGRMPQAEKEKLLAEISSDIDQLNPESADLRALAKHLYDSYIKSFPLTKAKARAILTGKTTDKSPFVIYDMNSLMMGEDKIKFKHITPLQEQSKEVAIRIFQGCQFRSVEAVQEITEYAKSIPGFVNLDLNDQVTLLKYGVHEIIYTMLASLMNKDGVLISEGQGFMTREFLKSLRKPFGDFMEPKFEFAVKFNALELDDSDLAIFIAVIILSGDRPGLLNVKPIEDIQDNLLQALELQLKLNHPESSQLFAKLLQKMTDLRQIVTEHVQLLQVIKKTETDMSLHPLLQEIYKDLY
Chain of E-selectin (Homo sapiens) (P16581 whole entry, looked up): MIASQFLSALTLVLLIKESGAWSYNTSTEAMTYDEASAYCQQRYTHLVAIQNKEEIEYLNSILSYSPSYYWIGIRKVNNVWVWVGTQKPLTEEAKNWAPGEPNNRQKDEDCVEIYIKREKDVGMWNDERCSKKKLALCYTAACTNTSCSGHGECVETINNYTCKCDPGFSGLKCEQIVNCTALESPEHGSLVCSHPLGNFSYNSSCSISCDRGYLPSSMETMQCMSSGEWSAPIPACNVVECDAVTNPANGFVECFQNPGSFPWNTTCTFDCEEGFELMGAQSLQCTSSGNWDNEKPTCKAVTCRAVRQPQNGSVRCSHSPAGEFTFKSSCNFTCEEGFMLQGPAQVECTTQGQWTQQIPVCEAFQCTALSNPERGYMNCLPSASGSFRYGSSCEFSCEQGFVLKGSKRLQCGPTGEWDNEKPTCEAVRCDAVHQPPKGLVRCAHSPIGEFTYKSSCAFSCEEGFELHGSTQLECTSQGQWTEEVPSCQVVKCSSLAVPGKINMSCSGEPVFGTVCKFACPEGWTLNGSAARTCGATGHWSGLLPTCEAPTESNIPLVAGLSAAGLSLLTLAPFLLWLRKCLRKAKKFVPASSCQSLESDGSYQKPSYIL
Chain of human Peroxisome Proliferator-activated Receptor delta (PPARd), PPARD (gene 5467) (Q03181 whole entry, looked up, the tested form may be a part): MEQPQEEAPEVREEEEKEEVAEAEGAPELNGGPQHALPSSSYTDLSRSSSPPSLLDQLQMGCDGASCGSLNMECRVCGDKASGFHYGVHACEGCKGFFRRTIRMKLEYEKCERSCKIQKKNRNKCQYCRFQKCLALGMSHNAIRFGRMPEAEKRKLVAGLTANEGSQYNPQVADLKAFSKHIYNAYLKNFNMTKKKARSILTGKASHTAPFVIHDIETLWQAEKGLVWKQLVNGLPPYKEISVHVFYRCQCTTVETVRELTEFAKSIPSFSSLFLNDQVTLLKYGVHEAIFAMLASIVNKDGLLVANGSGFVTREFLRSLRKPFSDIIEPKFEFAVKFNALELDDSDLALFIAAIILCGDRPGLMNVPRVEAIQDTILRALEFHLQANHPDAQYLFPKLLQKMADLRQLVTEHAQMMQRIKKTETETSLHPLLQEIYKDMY
Chain of Nuclear receptor subfamily 1 group I member 2 (Homo sapiens) (O75469 whole entry, looked up, the tested form may be a part): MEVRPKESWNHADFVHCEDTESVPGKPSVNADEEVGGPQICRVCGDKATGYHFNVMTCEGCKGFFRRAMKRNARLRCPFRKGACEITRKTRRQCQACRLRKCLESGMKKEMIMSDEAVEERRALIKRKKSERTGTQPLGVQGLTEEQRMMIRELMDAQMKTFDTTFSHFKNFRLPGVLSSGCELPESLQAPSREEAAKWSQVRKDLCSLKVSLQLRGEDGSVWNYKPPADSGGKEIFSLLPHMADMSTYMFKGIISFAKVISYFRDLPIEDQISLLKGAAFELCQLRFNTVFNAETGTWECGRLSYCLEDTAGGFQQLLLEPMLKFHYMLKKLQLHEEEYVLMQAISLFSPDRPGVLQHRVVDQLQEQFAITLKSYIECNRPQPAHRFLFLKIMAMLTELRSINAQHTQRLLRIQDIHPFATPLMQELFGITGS
Chain of Retinoic acid receptor RXR-alpha (Homo sapiens) (P19793 whole entry, looked up, the tested form may be a part): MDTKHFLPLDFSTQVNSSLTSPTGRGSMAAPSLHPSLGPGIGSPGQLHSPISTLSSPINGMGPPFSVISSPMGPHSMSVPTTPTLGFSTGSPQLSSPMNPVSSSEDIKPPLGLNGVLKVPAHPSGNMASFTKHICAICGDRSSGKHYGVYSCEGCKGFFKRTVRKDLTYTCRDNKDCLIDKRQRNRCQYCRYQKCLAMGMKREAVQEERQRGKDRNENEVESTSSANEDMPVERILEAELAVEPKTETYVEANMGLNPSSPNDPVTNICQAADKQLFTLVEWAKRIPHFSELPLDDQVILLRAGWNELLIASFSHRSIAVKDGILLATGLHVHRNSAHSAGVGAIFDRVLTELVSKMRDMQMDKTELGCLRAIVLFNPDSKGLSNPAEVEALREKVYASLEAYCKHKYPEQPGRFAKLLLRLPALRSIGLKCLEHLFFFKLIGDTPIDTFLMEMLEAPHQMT
Chain of human Peroxisome Proliferator-activated Receptor alpha (PPARa), PPARA (gene 5465) (Q07869 whole entry, looked up, the tested form may be a part): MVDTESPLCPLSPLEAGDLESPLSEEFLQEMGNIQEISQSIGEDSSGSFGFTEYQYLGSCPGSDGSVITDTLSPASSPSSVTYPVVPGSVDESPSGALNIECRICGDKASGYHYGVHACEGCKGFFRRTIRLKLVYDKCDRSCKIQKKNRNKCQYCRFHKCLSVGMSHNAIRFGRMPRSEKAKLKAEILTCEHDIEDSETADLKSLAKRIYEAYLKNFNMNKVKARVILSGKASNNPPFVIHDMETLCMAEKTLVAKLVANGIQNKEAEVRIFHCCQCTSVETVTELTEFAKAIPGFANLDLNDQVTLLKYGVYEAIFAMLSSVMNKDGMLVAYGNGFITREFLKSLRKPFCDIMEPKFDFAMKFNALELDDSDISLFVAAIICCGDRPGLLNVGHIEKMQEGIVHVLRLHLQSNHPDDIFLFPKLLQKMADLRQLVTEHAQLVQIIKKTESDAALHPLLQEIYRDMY
Chain of human RAR-related Orphan Receptor beta (RORb), RORB (gene 6096) (Q92753 whole entry, looked up, the tested form may be a part): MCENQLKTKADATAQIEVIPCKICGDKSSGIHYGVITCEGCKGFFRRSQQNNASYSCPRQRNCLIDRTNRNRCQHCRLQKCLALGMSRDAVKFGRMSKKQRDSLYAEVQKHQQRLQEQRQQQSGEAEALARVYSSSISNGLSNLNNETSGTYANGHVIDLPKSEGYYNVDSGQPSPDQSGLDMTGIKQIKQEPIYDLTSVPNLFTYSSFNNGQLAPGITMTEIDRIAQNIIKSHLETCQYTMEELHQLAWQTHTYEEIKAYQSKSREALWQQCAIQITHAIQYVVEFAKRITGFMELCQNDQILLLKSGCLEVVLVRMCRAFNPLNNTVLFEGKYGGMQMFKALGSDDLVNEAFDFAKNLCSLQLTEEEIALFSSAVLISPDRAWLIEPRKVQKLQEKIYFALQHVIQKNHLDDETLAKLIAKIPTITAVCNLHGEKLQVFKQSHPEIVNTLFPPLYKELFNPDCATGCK
Chain of human Thyroid Receptor alpha (THRa1), THRA (gene 7067) (P10827 whole entry, looked up, the tested form may be a part): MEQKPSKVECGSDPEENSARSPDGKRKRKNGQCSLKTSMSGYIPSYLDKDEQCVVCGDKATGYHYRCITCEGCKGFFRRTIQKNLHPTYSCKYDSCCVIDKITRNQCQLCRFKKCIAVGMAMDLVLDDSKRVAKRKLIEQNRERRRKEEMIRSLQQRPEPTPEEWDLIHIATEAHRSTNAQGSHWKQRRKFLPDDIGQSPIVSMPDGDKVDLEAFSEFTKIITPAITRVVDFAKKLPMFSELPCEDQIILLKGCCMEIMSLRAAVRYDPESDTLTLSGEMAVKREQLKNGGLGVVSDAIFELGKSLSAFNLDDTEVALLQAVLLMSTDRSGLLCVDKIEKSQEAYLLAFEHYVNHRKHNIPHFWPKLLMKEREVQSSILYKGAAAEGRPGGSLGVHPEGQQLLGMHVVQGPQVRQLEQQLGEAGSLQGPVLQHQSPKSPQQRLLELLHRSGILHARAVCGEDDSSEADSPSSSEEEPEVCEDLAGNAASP
Chain of human Retinoic Acid Receptor gamma (RARg), RARG (gene 5916) (P13631 whole entry, looked up, the tested form may be a part): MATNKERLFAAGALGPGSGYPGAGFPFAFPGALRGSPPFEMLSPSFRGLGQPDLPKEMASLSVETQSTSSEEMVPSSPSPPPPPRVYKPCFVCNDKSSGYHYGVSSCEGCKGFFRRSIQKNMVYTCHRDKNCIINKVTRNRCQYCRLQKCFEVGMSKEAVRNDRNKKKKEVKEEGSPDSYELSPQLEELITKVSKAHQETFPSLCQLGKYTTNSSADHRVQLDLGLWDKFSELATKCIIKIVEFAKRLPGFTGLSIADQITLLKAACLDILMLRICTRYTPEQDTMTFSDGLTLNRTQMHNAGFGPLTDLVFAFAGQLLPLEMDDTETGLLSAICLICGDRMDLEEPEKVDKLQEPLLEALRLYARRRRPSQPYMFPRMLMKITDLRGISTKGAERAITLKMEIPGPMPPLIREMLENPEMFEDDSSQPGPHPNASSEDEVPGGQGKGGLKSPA
Chain of Retinoic acid receptor alpha (Homo sapiens) (P10276 whole entry, looked up, the tested form may be a part): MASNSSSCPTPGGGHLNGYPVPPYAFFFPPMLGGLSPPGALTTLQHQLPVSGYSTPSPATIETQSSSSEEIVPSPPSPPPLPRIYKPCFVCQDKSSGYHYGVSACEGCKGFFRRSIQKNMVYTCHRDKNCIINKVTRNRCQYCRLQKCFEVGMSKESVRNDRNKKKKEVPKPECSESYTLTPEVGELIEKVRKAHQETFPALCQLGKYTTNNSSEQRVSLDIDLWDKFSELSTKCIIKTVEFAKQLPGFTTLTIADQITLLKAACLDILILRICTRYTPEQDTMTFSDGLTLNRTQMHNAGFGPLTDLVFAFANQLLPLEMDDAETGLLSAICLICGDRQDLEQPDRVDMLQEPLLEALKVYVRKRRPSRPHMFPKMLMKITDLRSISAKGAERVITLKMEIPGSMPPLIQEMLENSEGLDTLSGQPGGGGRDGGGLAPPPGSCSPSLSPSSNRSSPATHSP

C=CC(=O)OCC(F)(F)C(F)(F)C(F)(F)C(F)(F)C(F)(F)C(F)(F)C(F)(F)C(F)F
active: [4] 20.8 µM and 24.1 µM | [5] 37.6 µM
not listed: [14] | [15] | [16] | [17] | [18] | [19] | [20]
inactive: all other assays above

NC(=O)C(F)(F)C(F)(F)C(F)(F)C(F)(F)C(F)(F)C(F)(F)C(F)(F)F
active: [2] 86.9 µM
not listed: [3] | [8]
inactive: all other assays above

CN(C(=O)C(F)(F)C(F)(F)C(F)(F)F)[Si](C)(C)C
not listed: [7] | [15] | [17] | [18] | [19]
inactive: all other assays above

NS(=O)(=O)C(F)(F)C(F)(F)C(F)(F)C(F)(F)C(F)(F)C(F)(F)F
active: [1] 46.4 µM and 20.3 µM | [2] 28.2 µM | [4] 28.9 µM and 49.6 µM | [5] 50.5 µM | [10] 31.6 µM | [13] 22.6 µM and 24.2 µM
inactive: [3] | [15] | [6] | [17] | [7] | [8] | [20] | [9] | [10] | [11] | [12]
